Assay results published in PubChem BioAssay (Tox21).
Values joined by “and” are separate entries in the source; they are usually repeats but may differ in a detail not shown here. Identical values can stand only once. Results filed as inconclusive are left out. Some compounds were tested as several samples or in several runs, with calls that do not always agree. Active and inactive are the calls of the source. Calls follow the shape of the dose curve; as a rule, active = well fitted activation curve with a large enough effect in the repeat runs; inconclusive = weak or mixed curves; inactive = no such curve, though single readings can be large or run the other way.

target: Nuclear receptor subfamily 1 group I member 2 (Homo sapiens) (UniProt O75469); assay: Human pregnane X receptor (PXR) small molecule agonists, qHTS assay (AID 1346982); conditions: PXR-Luc HepG2, CYP3A4 luciferase reporter, 24 h; series mostly up to 92.4 µM; activation: at the top concentration; also: nearly all actives have a fitted effect of over 35% in size
Method in brief: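 After plating in 5% charcoal-stripped FBS and a 5 hr rest, PXR-Luc HepG2 cells received compounds in DMSO. Following 24 hr at 37 C, ONE-Glo was added and light output read.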
% is scaled to controls: 0 for no effect and ±100 for the full control effect; potency is read from the fitted curve at half-maximal effect.

Chain of Nuclear receptor subfamily 1 group I member 2 (Homo sapiens) (O75469 whole entry, looked up): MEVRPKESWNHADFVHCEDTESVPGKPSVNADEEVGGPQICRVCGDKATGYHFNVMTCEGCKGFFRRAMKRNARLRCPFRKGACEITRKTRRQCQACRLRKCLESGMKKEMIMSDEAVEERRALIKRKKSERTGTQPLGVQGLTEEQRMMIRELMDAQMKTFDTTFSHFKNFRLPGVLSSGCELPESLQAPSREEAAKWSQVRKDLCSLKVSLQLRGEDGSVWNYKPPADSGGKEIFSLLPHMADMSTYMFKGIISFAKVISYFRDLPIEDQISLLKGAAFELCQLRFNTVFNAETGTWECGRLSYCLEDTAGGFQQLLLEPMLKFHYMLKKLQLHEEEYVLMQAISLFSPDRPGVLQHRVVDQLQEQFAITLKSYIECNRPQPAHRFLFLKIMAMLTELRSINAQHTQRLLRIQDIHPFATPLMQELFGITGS

Structure (SMILES) | Potency | activation
Nc1cc(-c2ccncc2)c[nH]c1=O | inactive | 
Oc1ccc(OCc2ccccc2)cc1 | 30 µM (active) | 
CCOC(=O)C1OC1c1ccccc1 (stereo not drawn) | inactive | 
O=C(O)c1ccc([N+](=O)[O-])cc1 | inactive | 
Cc1cc(=O)[nH]c(C(C)C)n1 | inactive | 
NC(=O)/N=N/C(N)=O | inactive | 
CCCCCCCCCCCCOCC1CO1 (stereo not drawn) |  | 27.4% (inactive)
O=S(=O)(O)CCS | inactive | 
O=C(O)c1cc(-c2ccccc2)nc2ccccc12 |  | 20.8% [at 42.5 µM] (inactive)
OC1CCCC1 | 30.6 µM (active) and inactive | 
COC(=O)c1ccccc1O | 34.4 µM (active) and inactive | 
Cc1ccc(N)c(S(=O)(=O)O)c1 | inactive | 
CCCCOCCOCCOC(=O)CCCCC(=O)OCCOCCOCCCC | inactive | 
CCCCC(CC)COC(C)=O (stereo not drawn) | inactive | 
CC1=C(/C=C/C(C)=C/C=C/C(C)=C/CO)C(C)(C)CCC1 | 55.1 µM (active) and 32.3 µM (active) | 
Cc1cc(Cc2ccc(N)c(C)c2)ccc1N | 61.1 µM (active) | 
NCCc1ccc(O)c(O)c1 |  | -17.5% [at 42.5 µM] (inactive)
C=C(C#N)C(=O)OCC |  | 3% (inactive)
O=[N+]([O-])C(CO)(CO)CO | 1.35 µM (active) and inactive | 
CCOC(=O)/C=C\C(=O)OCC | inactive | 
CC(C)(N=C=O)c1cccc(C(C)(C)N=C=O)c1 | 10.8 µM (active) and 61.1 µM (active) | 
CC[Si](OC(C)=O)(OC(C)=O)OC(C)=O | 48.5 µM (active) and 48.6 µM (active) | 
C=C(C)C(=O)OCCCCCCCCCCCC | inactive | 
